Screens deposited in PubChem BioAssay by National Center for Advancing Translational Sciences (NCATS).
Hits are enriched below; roughly 2.2% of the tested compounds scored in any of these assays.
rTrxR1 inhibitor – inhibitors of rat thioredoxin reductase 1; recombinant rTrxR1, NADPH fluorescence consumption, selenite substrate; O89049; Potency, µM (highest dose often 114 µM), most hits filed as inhibitors; 390,000 compounds, 1% hits; AID 588453; note: nearly all actives have a fitted effect of over 65% in size
Target sequence (O89049 whole entry, looked up): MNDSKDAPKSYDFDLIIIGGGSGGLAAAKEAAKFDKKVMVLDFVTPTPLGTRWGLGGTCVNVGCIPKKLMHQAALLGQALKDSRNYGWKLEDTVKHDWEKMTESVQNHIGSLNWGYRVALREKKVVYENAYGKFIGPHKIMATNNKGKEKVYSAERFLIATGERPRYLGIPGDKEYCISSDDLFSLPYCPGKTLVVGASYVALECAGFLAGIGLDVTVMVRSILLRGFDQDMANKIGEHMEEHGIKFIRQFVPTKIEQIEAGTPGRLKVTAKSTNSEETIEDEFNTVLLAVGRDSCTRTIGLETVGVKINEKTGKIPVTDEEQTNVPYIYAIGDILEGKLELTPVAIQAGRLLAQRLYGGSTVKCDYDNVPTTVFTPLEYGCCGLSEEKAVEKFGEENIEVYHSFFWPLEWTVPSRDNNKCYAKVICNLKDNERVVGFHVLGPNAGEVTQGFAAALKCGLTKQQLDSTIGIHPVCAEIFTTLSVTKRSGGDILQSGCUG
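Rat TrxR1 (90 nM in the dispensed reagent) was pre-reduced with 400 uM NADPH for 5 min at room temperature, then incubated with compound for 15 min. After 400 uM selenite was added, NADPH fluorescence (Ex 340/Em 450 nm) was followed for 8 min.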
IL-2 act – activates IL-2 in a cell-based reporter assay. IL-2 activation reporter assay, cell-based qHTS; stimulated with anti-CD3/CD4/CD28 beads; in transgenic mouse T cells. activation, % (series mostly up to about 46 µM). 360,000 compounds, 0.065% hits. AID 652025; in the data active = activation above about 50%; inconclusive = mostly about 30% to 49%
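Unstimulated transgenic mouse T cells preincubated 60 min with compound, then stimulated with anti-CD3/anti-CD4-coated beads plus anti-CD28 for 18 h at 37 degrees C. IL-2 response read as EGFP and DsRed fluorescence by plate cytometry.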
TrxR1 substrate – rat thioredoxin reductase 1 substrate activity. purified TrxR1 substrate turnover, NADPH consumption readout. Potency, µM (top dose mostly 114 µM). 390,000 compounds, 0.01% hits; note: nearly all actives have a fitted effect of over 50% in size
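Rat TrxR1, dispensed at 90 nM, was prereduced with 400 uM NADPH (final) for 5 min at ~22 deg C, then incubated with compound 15 min before 400 uM selenite. A first-read NADPH fluorescence drop versus no-compound background flagged substrates.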
BRCA1 expr up – BRCA1 expression activation. 380,000 compounds, 1.1% hits. MCF7-BRCA1-FFLuc reporter, luminescence, 48 h; response scale: scaled: vehicle 0%, 10 µM genistein 100%. Potency, µM (highest dose often 46.1 µM), actives largely listed as activators. AID 624202; note: nearly all actives have a fitted effect of over 80% in size
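Compounds are tested at multiple concentrations on MCF7 BRCA1-luciferase reporter cells seeded at 2000 per well; after 48 h, a single luminescence end-point is taken and curves fitted to the normalized data.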
Giardia killer – Giardia lamblia killing. Giardia lamblia trophozoite viability. activity change, % at 7.66 µM, hits read low. 340,000 compounds, 0.15% hits; in the data active = activity change below about -80%; inconclusive = between about -30% and that limit;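 note: parasites exposed to compound for two days anaerobically before the ATP read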
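Media and compound were dispensed first, then trophozoites at 100 cells/well; plates sat 48 hrs at 37 deg C without oxygen before ATP luminescence reagent was added and read after 15-30 min at room temperature.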
mIDH1 inhibitor – inhibitors of human mutant IDH1 R132H. Potency, µM (titrated, usually from 76.6 µM), hits mostly inhibitors. O75874. 390,000 compounds, 0.093% hits. AID 602179. IDH1-R132H enzyme, NADPH consumption, diaphorase/resazurin fluorescence; note: nearly all actives have a fitted effect of over 65% in size
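IDH1-R132H (0.5 ug/mL dispensed) in pH 7.5 Tris buffer was preincubated 30 min with compound, then given a substrate mix of 0.016 mM NADPH and 2 mM alpha-KG for 80 min at room temperature; remaining NADPH was read by diaphorase/resazurin fluorescence.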
Of the large screens only hits and unclear results are named; the others gave an inactive call. Unless noted, calls come from the whole dose curve; as a rule, active = well fitted curve in the direction sought with a large enough effect; inconclusive = small, poorly fitted or top-dose-only effect, or another doubt; inactive = no such curve, though single readings can be large; an effect the other way counts as inactive or inconclusive.

CSc1nsc(NC(=O)OCc2ccc(Cl)cc2)n1	none
COc1ccc(-c2ccc(SCc3ccccn3)nn2)cc1OC	none
O=C(NCC(c1ccco1)S(=O)(=O)c1ccc(Cl)cc1)c1ccccc1F (configuration not stated)	rTrxR1 inhibitor 14µM (no result: IL-2 act, BRCA1 expr up, Giardia killer)
COc1ccc(NC(=O)N2CCN(S(=O)(=O)c3ccc4c(ccn4C)c3)CC2)c(OC)c1	none (no result: IL-2 act, Giardia killer)
CC(=O)c1ccc(NC(=O)N2CCc3ccccc3C2)cc1	BRCA1 expr up 11µM
COc1cc(NS(=O)(=O)c2ccc(NC(=S)NC(=O)/C=C/c3ccc(OC)c(OC)c3)cc2)ncn1	mIDH1 inhibitor inconclusive
Cc1ccc2c(c1)c(=O)c1c3n2CCN(C(=O)CCl)C3CC1 (configuration not stated)	rTrxR1 inhibitor 14µM
Nc1cc(C2CCCC2)nn1-c1ccccc1	BRCA1 expr up 10µM
COc1ccc(N2CCN(CCCNC(=O)C3COc4ccc(OC)cc4C3)CC2)cc1 (configuration not stated)	none (no result: IL-2 act, BRCA1 expr up, Giardia killer)
O=[N+]([O-])c1cccc(S(=O)(=O)N2CCN(c3nc(-c4ccccc4)nc4ccccc34)CC2)c1	none (no result: IL-2 act, mIDH1 inhibitor)
Cc1ccc(CNC(=O)C2CCC(=O)N(CC3CCCCC3)C2)o1 (configuration not stated)	rTrxR1 inhibitor 50µM
Nc1c(C(=O)Nc2nccs2)sc2nc(-c3cccs3)cc(C(F)(F)F)c12	IL-2 act 104
CCN(CC)CCN1C(=O)C(=O)/C(=C(/O)c2ccc3c(c2)CC(C)O3)C1c1ccc(OC)cc1 (configuration not stated)	rTrxR1 inhibitor 45µM
O=C(CSCc1ccco1)N1CCc2ccccc21	BRCA1 expr up 2.5µM
CCc1cccc(NC(=O)c2sc3nc4n(c(=O)c3c2C)CCC4)c1	BRCA1 expr up 13µM
CCCCN(CCCC)CC(O)c1cc(Cl)cc2c1-c1ccc(Cl)cc1C2=Cc1ccc(Cl)cc1 (configuration not stated)	none (no result: IL-2 act, Giardia killer, mIDH1 inhibitor)
CCCCc1c(O)nc2sc3cc(OC)ccc3n2c1=O	BRCA1 expr up 11µM
CCOC(=O)N1CCN(C(=O)c2ccc3c(c2)NC(=O)/C(=C\c2ccc(OC)c(OC)c2)S3)CC1	rTrxR1 inhibitor 25µM
Cc1ccc(CNC(=O)C2CCC(=O)N(Cc3cccc(C(F)(F)F)c3)C2)o1 (configuration not stated)	rTrxR1 inhibitor 35µM
c1coc(CNc2nc[n+]3c4c2ncn4CC3)c1	none (no result: IL-2 act, mIDH1 inhibitor)
CCOC(=O)C1=C(C)NC(=S)NC1c1ccco1 (configuration not stated)	rTrxR1 inhibitor 50µM
CN(N=O)c1ccc(/C=C/c2ccccc2)cc1	BRCA1 expr up 5.6µM (no result: IL-2 act, Giardia killer, mIDH1 inhibitor)
CCOC(=O)c1c(NC(C)=O)sc2c1CCC(C=NCCCN(CC)CC)=C2Sc1ccccc1	rTrxR1 inhibitor 3.5µM
Cc1cc(C(=O)COC(=O)Cc2c(F)cccc2Cl)c(C)n1C	BRCA1 expr up 5.01µM (no result: rTrxR1 inhibitor, TrxR1 substrate, Giardia killer)
Cc1c(C2=CCN(S(=O)(=O)c3ccc(Cl)cc3)CC2)c2ccccc2n1CC(=O)N1CCCC1	none (no result: IL-2 act, BRCA1 expr up, Giardia killer)
CCN1CCOC(=O)C1CC(=O)Nc1ccc(Br)cc1 (configuration not stated)	rTrxR1 inhibitor 71µM (no result: IL-2 act, BRCA1 expr up, Giardia killer)
O=C(NCCC(=O)N1CCc2ccccc21)c1ccco1	BRCA1 expr up 8.9µM
Cc1c(C(=O)N(Cc2ccc(N(C)C)cc2)Cc2ccco2)oc2cc(Br)ccc12	none (no result: IL-2 act, BRCA1 expr up, Giardia killer, mIDH1 inhibitor)
CCOC(=O)CCS(=O)(=O)c1nc(-c2ccccc2)cc(C(F)(F)F)n1	rTrxR1 inhibitor 16µM
O=C(Cc1ccc(Cl)cc1)N1CCc2ccccc2C1	BRCA1 expr up 10µM
C/C(=N\NC(=O)c1ccc2c(c1)OCO2)c1ccc(C(=O)O)s1	none
Clc1ccc(-n2ncc3c(N4CCCCCC4)ncnc32)cc1	Giardia killer inconclusive
COc1ccc(C2CC(=O)c3cc(-c4nc(-c5ccc(Cl)cc5)c(C)s4)c(=O)[nH]c3C2)cc1 (configuration not stated)	none (no result: IL-2 act, BRCA1 expr up, Giardia killer)
CCc1ccc(-n2c(=O)c3c4c(sc3n(CC(=O)c3ccc(F)cc3)c2=O)CCC4)cc1	none (no result: IL-2 act, BRCA1 expr up, Giardia killer)
Cc1cccc(N(C(=O)CCC(=O)Nc2cc(C)on2)C(C(=O)NC2CCCC2)c2ccc(C)o2)c1 (configuration not stated)	none
Fc1cccc(Cn2ccc(-c3ccc4c(c3)OCO4)n2)c1	BRCA1 expr up 10µM
Cc1ccnc(NC(c2ccsc2)c2ccc3ccc(C)nc3c2O)c1 (configuration not stated)	rTrxR1 inhibitor 3.5µM
C=CCn1cccc(C(=O)Nc2ccc(OC)c(Cl)c2)c1=O	none
CCN1CCOC(=O)C1CC(=O)Nc1cc(C)ccc1OC (configuration not stated)	rTrxR1 inhibitor 11µM (no result: IL-2 act, BRCA1 expr up, Giardia killer)
